A selection: hits, their analogues and other compounds. The true share with any hit is near 19%.
ELG1 DNA repair – ELG1-dependent DNA repair inhibition; HEK293T ELG1-luciferase reporter, luminescence, 16 h; DNA damage induced by 5-fluorouridine; Potency, µM (top dose mostly 46.1 µM), without a hit: at the top dose activity change, negative = inhibition, hits mostly inhibitors; actives 2.3% (n = 330,000); further: potency means the concentration at half of the fitted maximal effect; nearly all actives have a fitted effect of over 55% in size
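Cells (2,000 per well) received 5-fluorouridine plus test compound or DMSO and were incubated 16 hr at 37 °C, 5% CO2. Luciferase activity was read by luminescence 30 min after ONE-Glo addition; signal suppression marked inhibition of damage-induced ELG1 function.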
IL-1B inflam inh – inflammasome signaling inhibition, IL-1 beta readout; THP-1 LPS/ATP IL-1B secretion, AlphaLISA, 16 h; hits give low values; activity change, % at 57.5 µM; actives 4.7% (n = 360,000); AID 743279; in the data active means activity change below about -50%; inconclusive means mostly about -30% to -49%
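THP-1 cells pretreated 1 hr with compounds (up to 57.5 uM final), then stimulated with LPS (250 ng/mL final) plus ATP (1.25 mM final); secreted IL-1B measured by AlphaLISA after 16 hr, decreased signal indicating inhibition.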
TDP1 cell noCPT – qHTS for Inhibitors of human tyrosyl-DNA phosphodiesterase 1 (TDP1): qHTS in cells in absence of CPT. DT40 Tdp1-/- hTDP1 cells, no CPT, ATP luminescence, 48 h. Potency, µM (series often up to 46.2 µM), for the others: top-dose activity change, negative = growth inhibition, hits mostly inhibitors. actives 15% (n = 420,000). AID 686978, 2013; further: potency means the concentration at half of the fitted maximal effect; nearly all actives have a fitted effect of over 55% in size
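Cells were dispensed at 400 per well, compounds added by pin tool, plates incubated ≥48 hr at 37 °C, then CellTiter-Glo added for 30 min at room temperature before luminescence reading. Line: DT40 Tdp1-/- complemented with hTDP1; camptothecin omitted.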
DT40 TDP1 CPT – DT40-hTDP1 cell growth loss with CPT. chicken DT40 Tdp1-/-;hTDP1 cells + 20 nM CPT, ATP luminescence, 48 h. Potency, µM (doses to about 46.2 µM), for the others: at the highest dose activity change, negative = growth inhibition, usual class: inhibitors. actives 12% (n = 420,000). AID 686979; further: potency means the concentration at half of the fitted maximal effect; nearly all actives have a fitted effect of over 55% in size
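Chicken DT40 Tdp1-/- cells stably complemented with human TDP1 were seeded at 400 cells/well in medium containing 20 nM camptothecin, exposed to pin-transferred compounds, and grown at 37 °C for at least 48 hr. Viability was read as ATP luminescence.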
HT1080 IDH1KD tx – kills HT-1080 cells with IDH1 knockdown; HT-1080 IDH1 knockdown viability, ATP luminescence, 48 h; Potency, µM (series often up to 46.1 µM), for inactives: top-dose activity, negative = toxicity, usual class: cytotoxic; actives 2% (n = 360,000);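 further: potency means the concentration at half of the fitted maximal effect; 0% = DMSO wells and -100% = cell-free medium wells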
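Using the IDH1-knockdown HT-1080 line run in the same batch and compound series as the NT line, viability after 48 h at 37 °C was determined by CellTiter-Glo luminescence and expressed as % activity.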
HT1080-NT tox – kills 2HG-producing HT-1080-NT fibrosarcoma cells; HT-1080-NT fibrosarcoma viability, CellTiter-Glo ATP luminescence, 48 h; Potency, µM (titrated, usually from 46.1 µM), for inactives: at the highest dose activity, negative = less viability, hits mostly cytotoxic; actives 1.6% (n = 360,000);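 further: NT is the 2HG producing partner of a matched IDH1 knockdown line; potency means the concentration at half of the fitted maximal effect; 0% = DMSO-treated cells and -100% = media-only wells without cells; nearly all actives have a fitted effect of over 55% in size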
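Toxicity toward the 2HG-producing NT line was scored as %Activity, normalised to DMSO and no-cell wells, from CellTiter-Glo luminescence after 48 hours' treatment.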
An asterisk follows results filed as active; i = inactive; ? = inconclusive; . = no result shown; [ ] = dose if it differs, or a comment. Unless noted, the call rests on the fitted dose curve; in most records, active means well fitted curve in the direction sought with a large enough effect; inconclusive means small, poorly fitted or top-dose-only effect, or another doubt; inactive means no such curve, though single readings can be large; an effect the other way counts as inactive or inconclusive. Unless noted, on the % scale 0 is the no-effect control and ±100 the full control effect.

SMILES	ELG1 DNA repair	IL-1B inflam inh	TDP1 cell noCPT	DT40 TDP1 CPT	HT1080 IDH1KD tx	HT1080-NT tox
CC(C)CC1C(=O)N(Cc2cn(CC3CCCCC3)nn2)CCS(=O)(=O)N1Cc1ccc(-c2cccc(CO)c2)cc1 (stereo unspecified)	.	-27.2	23.1µM*	20.6µM*	?	?
CCOC(=O)N1CCN(CC(O)COc2ccccc2C(C)C)CC1 (stereo unspecified)	6.6%	-9.7	?	?	-3.1%	-0.6%
CN(C(=O)c1ccc(NC(=O)Cc2ccc(NC(=O)C3CCCN(C(=O)C4CC4)C3)cc2)cc1)C1CC1 (stereo unspecified)	0.0%	-8.9	?	-12.3%	6.9%	20.0%
Cc1cccc(C(=O)Nc2cccc(OCc3cc(=O)n4cccc(C)c4n3)c2)c1	.	.	-6.5%	8.9%	.	.
NC(=O)Cn1c(-c2nonc2N)nc2ccccc21	2.7%	3.2	3.7%	1.2%	4.0%	14.4%
COC(=O)[C@]1(C)N[C@H](c2ccc(SC3CCCCC3)cc2)[C@@H]2C(=O)N(C)C(=O)[C@@H]21	-3.8%	21.8	16.4µM*	?	13.8%	5.1%
CCn1cnc2scc(-c3ccc(OC)cc3)c2c1=O	-7.0%	?	7.3%	-24.3%	5.5%	16.3%
Fc1ccccc1/C=N/NC(=S)Nc1ccc(Cl)cc1Cl	?	42.7	1.84µM*	2.31µM*	3.26µM*	5.17µM*
COc1cc(NC(=O)CSc2ccc(-c3ccccn3)nn2)cc(OC)c1	2.2%	47.1	?	?	?	-18.4%
CCc1nc(N2CCN(CC(=O)NCC3CCCO3)CC2)c(C#N)c2c1COC(C)(C)C2 (stereo unspecified)	?	-7.8	?	?	-2.0%	-13.5%
Cc1cc(NC(=O)CN(C)CC(=O)Nc2ccc(Cl)cc2)no1	4.5%	18.7	?	?	-13.6%	-4.1%
CCC[C@@H]1CCCO[C@@](C(=O)NCCN2CCOCC2)(C(F)(F)F)C1	.	-3.7	3.4%	-6.0%	12.2%	18.5%
O=C(NCc1ccccn1)c1ccc2c(c1)N(Cc1ccccc1)CCS2	?	-23.8	?	?	-27.7%	-14.7%
O=c1[nH]c2ccccc2cc1CN(Cc1cccnc1)S(=O)(=O)c1ccc(Cl)cc1	?	-60.6*	25.9µM*	?	-15.5%	-12.8%
O=C(Cc1cccs1)N(Cc1cccs1)C1(C(=O)NC2CCCCC2)CCCCC1	-21.9%	-52.3*	16.4µM*	25.9µM*	-0.4%	3.9%
COc1ccc(CN2C(=O)c3ccccc3C2=O)cc1	-2.0%	-10.7	-1.4%	21.7%	3.7%	-0.6%
COc1cc(C#N)ccc1OC(=O)C1CCN(C(=O)c2ccc(F)cc2)CC1	0.7%	13.7	-8.8%	-8.7%	0.6%	-10.7%
O=C(NCc1ccccn1)c1cc(S(=O)(=O)N2CCN(c3ccccc3)CC2)ccc1Cl	?	18.4	18.4µM*	10.3µM*	1.1%	3.5%
COc1ccc(C2=NOC(Cn3nc(C(=O)O)cc3-c3ccccc3)C2)cc1 (stereo unspecified)	-6.6%	-0.9	-5.3%	-0.8%	15.8%	15.8%
COc1cccc(NCc2cc(=O)oc3cc(-c4ccccc4)c(O)cc23)c1	-7.0%	?	18.4µM*	?	-28.4%	-18.2%
Cc1cc(NC(=O)Nc2cccc(Cl)c2)n(C(C)(C)C)n1	-1.4%	-1.3	?	?	4.6%	14.2%
CCc1nc(SCC(=O)Nc2cc(OC)ccc2OC)c2c(C)c(C)sc2n1	?	-5.4	25.9µM*	18.4µM*	?	?
CC1=C(C)CC2(SC1)C(=O)N(c1ccccc1)N=C2N (stereo unspecified)	?	-7.9	20.6µM*	7.31µM*	-7.0%	-13.0%
CC1(C(=O)NCc2ccccc2Br)CCN1Cc1ccccc1OC(F)F (stereo unspecified)	.	-54.0*	23.1µM*	?	?	?
O=C(COc1ccccc1)NCCSc1ccccc1	?	-6.2	-26.4%	-3.1%	0.4%	6.6%
SMILES	ELG1 DNA repair	IL-1B inflam inh	TDP1 cell noCPT	DT40 TDP1 CPT	HT1080 IDH1KD tx	HT1080-NT tox
CC1(C)N=C(N)N=C(N)N1c1cccc(CC(=O)Nc2ccccc2)c1	.	-10.9	2.59µM*	9.2µM*	3.26µM*	9.2µM*
CN(C)Cc1c(C(=O)N/N=C/c2cccc(OCc3c(F)cccc3Cl)c2)nnn1-c1nonc1N	1.5%	0.0	7.31µM*	9.2µM*	-0.6%	-0.9%
Cc1ccccc1CC(=O)N1CCC(CCC(=O)NC2CC2)CC1	.	9.1	-13.2%	-12.5%	6.2%	10.0%
O=C(CCCCn1c(=O)c2ccccc2n(CC(=O)Nc2ccc(F)cc2)c1=O)NCc1ccco1	20.6µM*	-21.4	?	9.2µM*	-8.4%[9.24 µM]	-1.9%
COC(=O)c1sc2cccc(F)c2c1S(=O)(=O)Nc1ccc(N(C)C)cc1	.	.	-22.4%	-5.0%	.	.
COc1cc(-c2nc3ccc(C)cn3c2NCc2ccccc2)ccc1-c1cccc(Cl)c1	-8.0%	-6.8	?	?	-11.4%	?
Clc1ccc(CNc2ncnc3[nH]ncc23)c(Cl)c1	.	-53.8*	16.4µM*	?	-1.0%	-3.1%
O=[N+]([O-])c1cccc(/C=C/c2ccc3cccc(O)c3n2)c1	?	41.7	3.66µM*	4.61µM*	?	?
CNS(=O)(=O)c1ccc(CNC[C@H]2O[C@@H](n3ccc(N)nc3=O)[C@H](O)[C@@H]2O)cc1	.	4.5	-3.1%	6.3%	-0.7%	-1.7%
CCN(CC)S(=O)(=O)c1ccc(OC(C)C)c(NC(=O)c2c3c(nc4ccccc24)CCN(Cc2ccccc2)C3)c1	5.8µM*	-13.8	11.6µM*	13µM*	-11.4%	-8.6%
COc1ccc(NS(=O)(=O)c2nnc(NC(=O)c3ccccc3F)s2)cc1	4.8%	-23.3	?	5.0%	0.9%	6.6%
Cc1ccn2c(NCc3ccco3)c(-c3ccccc3)nc2c1	.	.	11.2µM*	?	5.1%	0.9%
Cc1occc1C(=O)N(C)Cc1nc(-c2ccc(Cl)cc2)no1	?	31.6	20.6µM*	25.9µM*	-11.3%	-1.9%
Cc1ccc(-c2nn(-c3ccccc3)cc2C2SCC(=O)N2Cc2ccccc2)o1 (stereo unspecified)	?	-68.5*	8.2µM*	13µM*	-6.0%	-14.2%
COc1ccc(CCNC(=O)Cn2c(=O)n(Cc3ccco3)c(=O)c3ccc(Cl)cc32)cc1OC	?	-3.2	23.1µM*	?	11.3%	0.0%
O=C(COc1ccc(Br)cc1)N1CCN(c2ccc([N+](=O)[O-])c(N3CCCCC3)c2)CC1	-24.3%	-20.4	20.6µM*	?	-22.9%	-7.5%
C[C@@H]1CN([C@H](C)CO)C(=O)c2cccc(NC(=O)Nc3ccc(C(F)(F)F)cc3)c2O[C@H]1CN(C)S(=O)(=O)c1cccs1	0.0%	-54.6*	16.4µM*	8.2µM*	?	?
COc1ccc(N2CCN(C(=O)CSc3ccc(C)cc3)CC2)cc1	-1.6%	-14.8	?	-3.5%	10.6%	20.8%
